The values below come from PubChem BioAssay (EPA / NIEHS).

Calls of active or inactive are those of the source. Rule for the calls: active = hit-call score of the fitted dose curve at least 0.9, where 1 is the maximum; inactive = score below 0.9.

Experiment [1] can be described thus: ATG_M_61_CIS: Attagene CIS-FACTORIAL HepG2 Assay for M61 Transcription Factor (Internal Marker) (AID 2282937). The following applies: HepG2 Attagene CIS-FACTORIAL M61 internal marker reporter; actives raise or lower the signal. The essentials:
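Fluorescence from labelled cDNA fragments, separated by capillary electrophoresis, quantifies reporter induction. HepG2 cells bearing transiently transfected cis-promoter MRTUs were incubated with test chemical for 24 h; DMSO defined baseline for gain/loss fitting.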

The nature of experiment [2]: ATG_EGR_CIS: Attagene CIS-FACTORIAL HepG2 Assay for human Early Growth Response 1 (EGR1) (AID 2282938). The note with it: HepG2 Attagene CIS-FACTORIAL EGR reporter mRNA; actives raise or lower the signal. The essentials: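 Cell-based multiplex transcription assay: HepG2 carrying transfected cis-element reporter units, 24 h chemical treatment. Fluorescence from capillary electrophoresis of RT-PCR products gives mRNA levels; fitting is bidirectional relative to DMSO.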

Experiment [3] is described as follows: ATG_M_19_CIS: Attagene CIS-FACTORIAL HepG2 Assay for M19 Transcription Factor (Internal Marker) (AID 2282939). The note with it: HepG2 Attagene CIS-FACTORIAL M19 internal marker reporter; actives raise or lower the signal. Summed up:
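Signals come from fluorescence of labelled reporter-specific PCR fragments resolved by capillary electrophoresis, following 24 h treatment of HepG2 cells transfected with cis-promoter reporter units; activity was fitted in both directions relative to DMSO.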

Experiment [4] can be described thus: ATG_Ets_CIS: Attagene CIS-FACTORIAL HepG2 Assay for human Erythroblast Transformation Specific (ETS) (AID 2282941). The note with it: HepG2 ETS cis-reporter transcription, actives raise or lower the signal. The essentials: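 HepG2 cells transiently transfected with cis-promoter reporter transcription units were dosed for 24 h; reporter mRNA was measured by RT-PCR, 6-FAM primer extension, HpaI digestion and capillary electrophoresis, with bidirectional fitting against DMSO baseline.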

The target of experiment [5] is Hepatocyte nuclear factor 3-beta (Homo sapiens) (UniProt Q9Y261). The experiment is described as follows: ATG_FoxA2_CIS: Attagene CIS-FACTORIAL HepG2 Assay for human Forkhead box A2 (FOXA2) (AID 2282942). The following applies: HepG2 cis-reporter transcription factor activity, 24 h; actives raise or lower the signal. The essentials: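 In transiently transfected human HepG2 cells, promoter-driven reporter mRNA levels after 24 h chemical exposure are determined via RT-PCR with capillary electrophoresis. DMSO serves as baseline for bidirectional fitting.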

Experiment [6] in a line: ATG_FoxO_CIS: Attagene CIS-FACTORIAL HepG2 Assay for human Forkhead box O (FoxO) (AID 2282943). The note with it: HepG2 Attagene cis-reporter, FoxO element, mRNA; actives raise or lower the signal. Summed up:
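Read-out: fluorescence of 6-FAM-labelled reporter cDNA fragments resolved by capillary electrophoresis. Transiently transfected HepG2 cells were dosed for 24 h; activity fitted in both directions relative to DMSO controls.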

Experiment [7] can be described thus: ATG_GATA_CIS: Attagene CIS-FACTORIAL HepG2 Assay for human GATA Binding Protein (AID 2282944). The following applies: HepG2 GATA cis-element reporter, Attagene multiplex mRNA; actives raise or lower the signal. Summed up: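 After transfecting HepG2 cells with multiple cis-regulated reporter units, chemicals are dosed for 24 h; isolated RNA undergoes RT-PCR and fluorescent labeling before capillary electrophoresis, with activity expressed against DMSO.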

The nature of experiment [8]: ATG_GLI_CIS: Attagene CIS-FACTORIAL HepG2 Assay for human Zinc Finger Protein GLI1 (AID 2282945). The note with it: HepG2, Attagene cis-factorial reporter mRNA, GLI element; actives raise or lower the signal. Summed up: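 Transiently transfected HepG2 cells report endogenous transcription factor activity via cis-element-driven reporter units. After 24 h compound exposure, reporter mRNA was measured by RT-PCR with capillary electrophoresis; bidirectional fitting against DMSO baseline.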

For experiment [9], the target named is Bile acid receptor (Homo sapiens) (UniProt Q96RI1). The experiment can be described thus: ATG_IR1_CIS: Attagene CIS-FACTORIAL HepG2 Assay for human Nuclear Receptor Subfamily 1 Group H Member 4 (NR1H4), IR1 submotif (AID 2282946). The note with it: IR1 reporter transcription, actives raise or lower the signal. Summed up: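 HepG2 cells transiently transfected with multiple cis-promoter-driven reporter units to measure endogenous transcription factor activity; 24 h exposure. Reporter mRNA read by RT-PCR, FAM labelling, HpaI digestion and capillary electrophoresis. Bidirectional fit versus DMSO.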

Experiment [10] in a line: ATG_GRE_CIS: Attagene CIS-FACTORIAL HepG2 Assay for human Glucocorticoid Response Elements (GRE) (AID 2282947). The following applies: HepG2 GRE cis-reporter, Attagene multiplex mRNA; actives raise or lower the signal. The essentials:
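Transiently transfected HepG2 cells carrying GRE cis-reporter units (endogenous TF activity) dosed 24 h; reporter mRNA quantified by RT-PCR, 6-FAM labelling, HpaI digestion and capillary electrophoresis. Bidirectional fit versus DMSO baseline.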

The nature of experiment [11]: ATG_ISRE_CIS: Attagene CIS-FACTORIAL HepG2 Assay for human Interferon Regulatory Factor 1 (IRF1) binding to an Interferon-Stimulated Response Element (ISRE) (AID 2282948). The following applies: HepG2 ISRE cis-reporter (Attagene), mRNA transcription readout; actives raise or lower the signal. The essentials:
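HepG2 cells transiently transfected with multiplexed cis-promoter reporter units; after 24 h compound exposure, reporter mRNA quantified by RT-PCR, FAM labelling, HpaI digestion and capillary electrophoresis. Bidirectional fit versus DMSO baseline.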

Experiment [12] in a line: ATG_M_32_CIS: Attagene CIS-FACTORIAL HepG2 Assay for M32 Transcription Factor (Internal Marker) (AID 2282949).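 Note: background control marker of the multiplexed CIS panel rather than a real target.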 The note with it: HepG2 Attagene cis-factorial M32 reporter, mRNA; actives raise or lower the signal. Summed up:
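HepG2 cells transiently transfected with multiplexed cis-regulated reporter units, dosed 24 h. Reporter mRNA quantified by RT-PCR, 6-FAM labelling, HpaI digestion and capillary electrophoresis; bidirectional fit vs DMSO.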

Experiment [13] in a line: ATG_M_06_CIS: Attagene CIS-FACTORIAL HepG2 Assay for M06 Transcription Factor (Internal Marker) (AID 2282950). The note with it: HepG2 Attagene CIS-FACTORIAL M06 internal marker reporter; actives raise or lower the signal. Summed up: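 HepG2 liver cells, 24 h exposure. Reporter transcripts from transfected cis-element constructs quantified by RT-PCR/capillary electrophoresis fluorescence. Bidirectional curve fit against DMSO.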

The target of experiment [14] is Hypoxia-inducible factor 1-alpha (Homo sapiens) (UniProt Q16665). The experiment is described as follows: ATG_HIF1a_CIS: Attagene CIS-FACTORIAL HepG2 Assay for human Hypoxia Inducible Factor 1 (HIF1A) (AID 2282951). The following applies: HepG2 Attagene cis-factorial HIF1a reporter transcription; actives raise or lower the signal. The essentials: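 In this multiplexed cell assay, HepG2 cells bearing transfected cis reporters are dosed for 24 h and reporter mRNA is read by RT-PCR plus capillary electrophoresis; signal increases and decreases are both scored against DMSO.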

The target of experiment [15] is Hepatocyte nuclear factor 6 (Homo sapiens) (UniProt Q9UBC0). The experiment can be described thus: ATG_HNF6_CIS: Attagene CIS-FACTORIAL HepG2 Assay for human Hepatocyte Nuclear Factor 6 (HNF6) (AID 2282952). The following applies: HepG2 Attagene cis-factorial HNF6 reporter transcription; actives raise or lower the signal. The essentials:
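Multiplexed mRNA reporter assay in transfected HepG2; 24 h dosing; RT-PCR plus capillary electrophoresis fluorescence; DMSO-referenced bidirectional curve fitting.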

The target of experiment [16] is Heat shock factor protein 1 (Homo sapiens) (UniProt Q00613). The experiment can be described thus: ATG_HSE_CIS: Attagene CIS-FACTORIAL HepG2 Assay for human Heat Shock Transcription Factor 1 (HSE) (AID 2282953). The following applies: HepG2 HSE cis-reporter, Attagene RNA transcription; actives raise or lower the signal. Summed up: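 Endogenous transcription factor activity captured via cis-promoter reporter units transfected into HepG2; treatment lasted 24 h. Fluorescence intensity of reporter fragments analysed with bidirectional curve fitting, DMSO baseline.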

Experiment [17] in a line: ATG_MRE_CIS: Attagene CIS-FACTORIAL HepG2 Assay for human Metal Responsive Element (MRE) (AID 2282954). The following applies: HepG2 MRE cis-reporter transcription, Attagene multiplex; actives raise or lower the signal. The essentials: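 HepG2 cells transiently transfected with cis-element-driven reporter units; mRNA measured 24 h after dosing. Reporter transcripts quantified by RT-PCR, FAM labelling, HpaI digestion and capillary electrophoresis; bidirectional fit versus DMSO.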

Experiment [18] in a line: ATG_PBREM_CIS: Attagene CIS-FACTORIAL HepG2 Assay for human Phenobarbital-responsive Enhancer Module (PBREM) (AID 2282955). The note with it: HepG2 PBREM cis-reporter, Attagene multiplexed transcription; actives raise or lower the signal. The essentials: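 After a 24 h incubation with test chemical, transfected HepG2 cells yield total RNA; reporter-specific RT-PCR products are fluorescently labelled, HpaI-digested and resolved by capillary electrophoresis against ROX size standards.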

Experiment [19] has as its target Paired box protein Pax-6 (Homo sapiens) (UniProt P26367). The experiment can be described thus: ATG_Pax6_CIS: Attagene CIS-FACTORIAL HepG2 Assay for human Paired Box 6 (PAX6) (AID 2282956). The following applies: HepG2 CIS-FACTORIAL PAX6 reporter transcription, RNA readout; actives raise or lower the signal. The essentials: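 HepG2 cells transiently transfected with multiplexed cis-promoter reporter units (endogenous TF activity) were dosed for 24 h. Reporter mRNA was quantified by RT-PCR, 6-FAM labeling, HpaI digestion and capillary electrophoresis; bidirectional fitting versus DMSO baseline.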

The nature of experiment [20]: ATG_ERE_CIS: Attagene CIS-FACTORIAL HepG2 Assay for Estrogen Response Element (ERE) (AID 2282940). The following applies: HepG2 ERE cis-reporter, Attagene RNA transcript; actives raise or lower the signal. Summed up:
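Fluorescence of capillary-separated, FAM-labelled reporter cDNA fragments indicates reporter mRNA levels in HepG2 cells exposed to chemicals for 24 h. Transient transfection with cis-regulated units; data fitted in both directions against DMSO.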

Sequence of Paired box protein Pax-6 (Homo sapiens) (P26367 whole entry, looked up): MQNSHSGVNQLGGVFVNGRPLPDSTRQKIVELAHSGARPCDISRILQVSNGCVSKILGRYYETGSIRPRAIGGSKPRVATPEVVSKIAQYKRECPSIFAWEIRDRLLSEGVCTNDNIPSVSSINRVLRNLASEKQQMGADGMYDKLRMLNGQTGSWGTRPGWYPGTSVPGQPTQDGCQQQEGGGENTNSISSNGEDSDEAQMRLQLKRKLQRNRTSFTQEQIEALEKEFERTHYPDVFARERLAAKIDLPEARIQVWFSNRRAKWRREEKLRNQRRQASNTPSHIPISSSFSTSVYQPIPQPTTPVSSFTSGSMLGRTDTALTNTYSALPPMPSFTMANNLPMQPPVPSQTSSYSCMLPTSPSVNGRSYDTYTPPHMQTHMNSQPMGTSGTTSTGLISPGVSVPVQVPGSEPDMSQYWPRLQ
Sequence of Hypoxia-inducible factor 1-alpha (Homo sapiens) (Q16665 whole entry, looked up): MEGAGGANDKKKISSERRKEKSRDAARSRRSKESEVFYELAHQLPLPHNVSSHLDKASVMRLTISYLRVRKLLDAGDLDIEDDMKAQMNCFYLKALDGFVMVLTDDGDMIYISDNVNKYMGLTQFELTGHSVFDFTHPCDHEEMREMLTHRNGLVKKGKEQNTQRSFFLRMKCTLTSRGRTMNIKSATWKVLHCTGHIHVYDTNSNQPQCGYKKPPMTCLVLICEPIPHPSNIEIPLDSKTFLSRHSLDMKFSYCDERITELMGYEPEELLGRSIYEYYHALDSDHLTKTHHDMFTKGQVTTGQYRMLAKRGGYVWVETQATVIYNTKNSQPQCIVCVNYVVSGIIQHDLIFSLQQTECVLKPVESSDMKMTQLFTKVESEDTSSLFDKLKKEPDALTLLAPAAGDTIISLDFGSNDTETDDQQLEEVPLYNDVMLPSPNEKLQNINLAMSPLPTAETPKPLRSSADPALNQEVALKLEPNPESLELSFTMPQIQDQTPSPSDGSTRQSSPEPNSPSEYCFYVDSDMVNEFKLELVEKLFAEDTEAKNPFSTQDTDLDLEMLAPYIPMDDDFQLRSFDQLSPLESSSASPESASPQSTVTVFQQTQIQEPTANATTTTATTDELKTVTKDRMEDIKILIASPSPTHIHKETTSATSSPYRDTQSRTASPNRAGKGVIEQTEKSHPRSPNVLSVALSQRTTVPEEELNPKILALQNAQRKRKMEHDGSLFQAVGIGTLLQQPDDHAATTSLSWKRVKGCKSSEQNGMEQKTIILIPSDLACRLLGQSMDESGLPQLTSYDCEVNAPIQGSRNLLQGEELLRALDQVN
Sequence of Heat shock factor protein 1 (Homo sapiens) (Q00613 whole entry, looked up, the tested form may be a part): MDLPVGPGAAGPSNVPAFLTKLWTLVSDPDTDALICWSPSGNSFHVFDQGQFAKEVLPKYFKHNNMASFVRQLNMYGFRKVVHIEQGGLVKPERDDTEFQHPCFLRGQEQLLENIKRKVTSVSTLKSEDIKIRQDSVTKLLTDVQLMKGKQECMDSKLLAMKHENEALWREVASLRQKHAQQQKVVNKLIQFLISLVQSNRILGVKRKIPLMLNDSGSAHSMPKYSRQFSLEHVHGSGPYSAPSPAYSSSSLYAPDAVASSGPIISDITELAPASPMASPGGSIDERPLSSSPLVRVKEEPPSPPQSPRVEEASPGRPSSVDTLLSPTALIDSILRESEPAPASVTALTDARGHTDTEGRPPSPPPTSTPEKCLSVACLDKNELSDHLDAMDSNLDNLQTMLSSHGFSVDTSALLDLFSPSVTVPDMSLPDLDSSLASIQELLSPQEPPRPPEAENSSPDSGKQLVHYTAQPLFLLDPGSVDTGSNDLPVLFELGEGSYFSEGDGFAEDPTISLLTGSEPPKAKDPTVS
Sequence of Hepatocyte nuclear factor 3-beta (Homo sapiens) (Q9Y261 whole entry, looked up): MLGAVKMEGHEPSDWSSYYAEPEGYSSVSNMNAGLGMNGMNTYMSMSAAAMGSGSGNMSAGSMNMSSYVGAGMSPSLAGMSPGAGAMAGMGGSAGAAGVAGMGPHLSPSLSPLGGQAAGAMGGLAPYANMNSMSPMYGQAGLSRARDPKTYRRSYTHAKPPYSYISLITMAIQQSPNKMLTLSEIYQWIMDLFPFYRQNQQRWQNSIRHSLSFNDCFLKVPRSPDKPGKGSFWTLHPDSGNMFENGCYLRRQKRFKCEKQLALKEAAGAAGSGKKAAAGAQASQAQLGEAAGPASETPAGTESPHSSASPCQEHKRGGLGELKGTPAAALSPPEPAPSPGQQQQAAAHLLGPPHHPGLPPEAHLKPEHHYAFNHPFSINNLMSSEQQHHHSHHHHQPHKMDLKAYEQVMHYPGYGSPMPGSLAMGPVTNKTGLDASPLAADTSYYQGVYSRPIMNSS
Sequence of Hepatocyte nuclear factor 6 (Homo sapiens) (Q9UBC0 whole entry, looked up): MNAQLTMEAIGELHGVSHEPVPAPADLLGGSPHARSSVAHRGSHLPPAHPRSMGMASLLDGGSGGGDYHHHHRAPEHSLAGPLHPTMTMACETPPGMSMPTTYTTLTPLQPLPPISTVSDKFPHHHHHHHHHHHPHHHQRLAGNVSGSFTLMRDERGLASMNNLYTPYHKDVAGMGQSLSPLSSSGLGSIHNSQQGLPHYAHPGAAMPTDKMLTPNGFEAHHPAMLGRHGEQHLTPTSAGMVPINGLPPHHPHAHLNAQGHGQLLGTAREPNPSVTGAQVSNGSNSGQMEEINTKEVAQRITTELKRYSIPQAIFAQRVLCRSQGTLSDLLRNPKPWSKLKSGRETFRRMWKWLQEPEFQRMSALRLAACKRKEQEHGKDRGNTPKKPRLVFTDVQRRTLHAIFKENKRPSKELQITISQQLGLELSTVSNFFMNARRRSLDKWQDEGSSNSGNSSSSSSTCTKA
Sequence of Bile acid receptor (Homo sapiens) (Q96RI1 whole entry, looked up): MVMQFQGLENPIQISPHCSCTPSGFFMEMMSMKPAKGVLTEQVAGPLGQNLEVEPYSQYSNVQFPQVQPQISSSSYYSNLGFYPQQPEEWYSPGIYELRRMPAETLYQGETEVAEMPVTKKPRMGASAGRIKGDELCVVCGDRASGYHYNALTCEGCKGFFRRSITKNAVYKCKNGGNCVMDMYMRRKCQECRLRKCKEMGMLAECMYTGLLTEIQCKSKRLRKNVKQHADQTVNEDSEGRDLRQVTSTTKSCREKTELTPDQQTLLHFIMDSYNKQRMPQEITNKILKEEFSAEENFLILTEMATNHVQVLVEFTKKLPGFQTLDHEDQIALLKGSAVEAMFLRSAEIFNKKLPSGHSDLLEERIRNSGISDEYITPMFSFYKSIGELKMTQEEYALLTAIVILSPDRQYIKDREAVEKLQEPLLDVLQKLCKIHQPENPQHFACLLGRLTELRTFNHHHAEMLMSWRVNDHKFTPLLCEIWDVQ

The term AC50 denotes the concentration giving half of the maximal activity seen. `C[CH2][Hg][S]c1ccccc1C(=O)O`: the outcome in experiment [1], in experiment [3], in [5], in experiment [8], in experiment [9] and in [10] was inactive. Also, the result in [12], in [13], in [14], in experiment [16] and in experiment [18] was inactive. In addition, the AC50 was 3.71 µM (active) in experiment [2]; 3.71 µM (active) in experiment [4]; 2.29 µM (active) in experiment [6]; 1.99 µM (active) in [7]; 6.49 µM (active) in [11]; 4.19 µM (active) in [15]. In addition, the AC50 was 3.71 µM (active) in experiment [17] and 4.42 µM (active) in experiment [19].
Consider `CN(N=O)c1ccc([N+](=O)[O-])cc1`, for which the call in experiment [1], in [2], in experiment [3], in [20], in experiment [5] and in experiment [6] was inactive. The molecule was called inactive in experiment [8], in experiment [9], in [10], in experiment [11], in [12] and in experiment [13]. Further, the result in experiment [14], in experiment [15], in [16], in [17], in [18] and in experiment [19] was inactive.
Consider `CC1CC(=O)O1` (stereo not given), for which the result in experiment [1], in experiment [2], in experiment [3], in experiment [4], in experiment [5] and in [6] was inactive. In addition, the result in experiment [7], in experiment [8], in experiment [9], in experiment [10], in [11] and in experiment [12] was inactive. Also, the outcome in experiment [13], in experiment [15], in [16], in experiment [17] and in [19] was inactive. The AC50 in [14] is 88 µM (active).
